The campaign covered roughly 3,300 compounds. Fewer than 10 were called active.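 The calls were made as follows: active = growth inhibition above 90% in viable cell count at a single dose; inactive = growth inhibition below 90%.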 The list is a sample of the results.
Experiment: HT29 colon tumor cell growth inhibition, primary screen, imaging, high content imaging, 24 h, CellTiter-Glo (AID 770);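 as to condensed nuclei: share of cells whose nuclear area falls below control median minus 1.5 SD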
Settings: HT29 cell number by imaging, at 10 µM, stronger effect = higher value; for condensed nuclei: measured here: percent cells with condensed nuclei
[1] = measured here: ATP CellTiter-Glo viability

| Compound | growth inhibition | growth inhibition [1] | condensed nuclei |
| --- | --- | --- | --- |
| CCOC(=O)NC(Nc1cc(C)on1)(C(F)(F)F)C(F)(F)F | -33.3% (inactive) | -14.8% | 4.42% |
| Cc1cc(OCC(=O)Nc2ccc3oc(-c4ccncc4)nc3c2)ccc1Cl | -2.56% (inactive) | -0.21% | 2.42% |
| O=C(NCc1ccccc1)c1ccc(=O)[nH]n1 | -5.75% (inactive) | -8.23% | 3.79% |
| Cn1c(SCC(=O)N2CCOCC2)nnc1-c1ccc(Cl)cc1Cl | 30.4% (inactive) | -11.5% | 2.99% |
| N#C/C(C(=O)NCc1ccco1)=C1/SC(Cc2ccc(F)cc2)C(=O)N1c1ccccc1 (configuration not stated) | 16.5% (inactive) | -3.7% | 7.66% |
| CCc1nc2sc3c(c2c(=O)o1)CCCC3 | -25.2% (inactive) | -2.13% | 2.35% |
| Cc1cc(Cn2ccnc2)c(C)cc1Cn1ccnc1 | 13.6% (inactive) | 11.6% | 3.14% |
| COc1ccc(-n2ccc(=O)c3c2CCCC3=O)cc1 | -18.6% (inactive) | 1.93% | 3.07% |
| COc1ccc(C2Nc3ccccc3C(=O)N2Cc2ccco2)cc1CN1C(=O)c2ccccc2C1=O (configuration not stated) | -35.2% (inactive) | -9.9% | 3.89% |
| Cc1ccc(C(=O)C2=C(O)C(=O)N(CCN3CCOCC3)C2c2ccccn2)o1 (configuration not stated) | 20.8% (inactive) | 0.76% | 4.96% |
| O=c1[nH]cnc2cc(-c3ccccc3)sc12 | 7.95% (inactive) | 3.25% | 2.77% |
| COc1cccc(CNc2ncc(Br)cc2Br)c1O | 28.4% (inactive) | 3.03% | 8.79% |
| CC1(C)Cc2c(c(-c3ccccc3Cl)[nH]c(=O)c2C#N)CO1 | -42.2% (inactive) | -17.5% | 1.85% |
| O=C1NCC(COCC2CC=CCC2)O1 (configuration not stated) | 12.9% (inactive) | -2.87% | 2.4% |
| O=C(NCc1ccccn1)c1ccc(=O)oc1 | 3.8% (inactive) | -10.6% | 2.33% |
| CCOC(=O)COc1ccc(Oc2nc(C)cc(OC)n2)nn1 | -1.19% (inactive) | 1.86% | 5.21% |
| CCCC(=O)N(Cc1cc2ccccc2[nH]c1=O)c1ccccc1OC | 0.99% (inactive) | 5.4% | 3.75% |
| Cc1ccc(C2C(C(=O)c3cc4ccccc4o3)=C(O)C(=O)N2CCN(C)C)o1 (configuration not stated) | -17.9% (inactive) | -1.01% | 2.37% |
| CN1C(=O)c2ccc(N(C)C)cc2C1=O | -24.1% (inactive) | -7.32% | 1.05% |

Reference: PubChem BioAssay AID770 (SRMLSC, 2007)
